Reference: PubChem BioAssay (Tox21)
Values without a mark were called inactive. Calls of active or inactive are those of the source. Calls follow the shape of the dose curve; as a rule, active = well fitted curve in the direction sought with a large enough effect in the repeat runs; inconclusive = weak or mixed curves; inactive = flat fitted curve, though single readings scatter.
% is scaled to controls: 0 for no effect and ±100 for the full control effect.

Test: qHTS assay to test for compound auto fluorescence at 460 nm (blue) in HEK293 cells (AID 720678)
Conditions: blue autofluorescence 405/460 nm; series mostly up to 91.3 µM
Source text: National Center for Advancing Translational Sciences [NCATS]
NIH Chemical Genomics Center [NCGC]
U.S. Environmental Protection Agency [EPA]
National Institutes of Environmental Health Sciences [NIEHS]
National Toxicology Program [NTP]
U.S. Food and Drug Administration [FDA]
Compound auto fluorescence often interferes with screening of the compound library against various biological targets and signaling pathways. Some of these compounds may have fluorophoric properties. Such properties may interfere with the assay outputs resulting in false positives and/or negatives. To decrease such complications and ensure the compound activities are relevant in terms of biological response, the Tox21 10K compound library was screened for auto fluorescence.
From the fluorophores used as reporter signals in our screening assays, the auto fluorescence equivalencies of compounds against three fluorophores have been evaluated: Triamterene, Fluorescein and Rose Bengal sodium for blue, green and red fluorescence, respectively. The fluorescence intensities were measured using Excitation/Emission wavelengths at 405/460nm, 485/535nm and 540/590nm for blue, green and red labels, respectively. This assay includes the blue fluorescence data.
Tox21 Assay Protocol Summary:
2,000 HEK293 cells in 5 uL of culture medium containing 10% dialyzed FBS per well were dispensed into black wall/clear bottom 1536-well plates using a Multidrop Combi Dispenser (Thermo Scientific). The assay plates were incubated for 4-5 hr at 37C to allow cell attachment to the well bottom, followed by the transfer of 23 nL compound or DMSO vehicle by a pintool work station (Kalypsys, San Diego, CA). After the assay plates were incubated overnight at 37C and 5% CO2, fluorescence intensities in the assay plates were measured by an Envision (PerkinElmer, Shelton, CT) plate reader using three labels for measuring blue, green and red fluorescence at […] 460, 535 and 590nm respectively.
In the case of `NCc1ccccc1Sc1ccccc1CO`, the outcome is reported as “inactive”.
For `Cc1ccc(N=Nc2c(O)c(C(=O)O)cc3ccccc23)c(S(=O)(=O)O)c1`, the outcome was “inactive”.
In the case of `C[C@@H](c1ncncc1F)C(O)(Cn1cncn1)c1ccc(F)cc1F` (stereo not given in full), the outcome is reported as “inactive”.
With `c1cc(CCCc2ccncc2)ccn1` the outcome was “inactive”.
For `O=C(OCCc1ccccc1)c1ccccc1`, the outcome was “inactive”.
With `CCOC(=O)COC(=O)c1cc(Oc2ccc(C(F)(F)F)cc2Cl)ccc1[N+](=O)[O-]` the outcome was “inactive”.
In the case of `C[N+]1(C)CCC(OC(=O)C(O)(c2ccccc2)C2CCCC2)C1` (stereo not given), the outcome is reported as “inactive”.
For `CC(C)OC(=O)C(C)N(C(=O)c1ccccc1)c1ccc(F)c(Cl)c1` (stereo not given), the outcome was “inactive”.
With `CCO[Si](CCCCl)(OCC)OCC` the outcome was “inactive”.
With `CN(C)c1ccc(/C=C/c2ccc([N+](=O)[O-])cc2)cc1` the fluorescence, % of triamterene was 0.0267% [at 3.72 µM].
In the case of `O=C(O)CNCC(=O)O`, the fluorescence, % of triamterene is reported as -0.267% [at 3.72 µM].
For `O=C(Nc1ccccc1)c1ccccc1O`, the outcome was “inactive”.
With `O=C(c1ccc(F)cc1)C1CCN(CCn2c(=S)[nH]c3ccccc3c2=O)CC1` the outcome was “inactive”.
With `CCCCc1nc2cccnc2n1Cc1ccc(-c2ccccc2-c2nnn[nH]2)cc1` the outcome was “inactive”.
`CN1CCN(C(c2ccccc2)c2ccccc2)CC1` gave a fluorescence, % of triamterene of -0.0167% [at 18.6 µM].
For `CCOC(=O)c1cccnc1`, the outcome was “inactive”.
With `Cc1cc(C(=O)O)ccc1[N+](=O)[O-]` the outcome was “inactive”.
For `CCOCC(O)COc1ccc(NC(=O)CC[S+](C)C)cc1` (stereo not given), the outcome was “inactive”.
In the case of `CCOC(=O)C1=C[C@]2(CC)CCCN3CCc4c(n1c1ccccc41)[C@@H]32`, the outcome is reported as “inactive”.
For `NC(N)=NCCC[C@H](N)C(=O)O`, the outcome was “inactive”.
In the case of `CCNc1cc(O)ccc1C`, the outcome is reported as “inactive”.
In the case of `CCC(=O)O[C@]1(C(=O)CCl)[C@@H](C)C[C@H]2[C@@H]3CCC4=CC(=O)C=C[C@]4(C)[C@@]3(F)[C@@H](O)C[C@@]21C`, the outcome is reported as “inactive”.
For `ClCCOCCOCCCl`, the outcome was “inactive”.
For `CN(C)CCN(Cc1ccccc1)c1ccccn1`, the outcome was “inactive”.
For `CN1CCC(N(Cc2cccs2)c2ccccc2)CC1`, the outcome was “inactive”.
With `O=C1c2ccccc2S(=O)(=O)N1CCCCN1CCN(c2ncccn2)CC1` the outcome was “inactive”.
In the case of `C=C(C)C(=O)OCCOCC`, the outcome is reported as “inactive”.
In the case of `CC(C)(C)OCC1CO1` (stereo not given), the outcome is reported as “inactive”.
For `Brc1c2ccccc2cc2ccccc12`, the outcome was “inactive”.
With `CC(=O)OC[C@H]1O[C@@H](n2ncc(=O)[nH]c2=O)[C@H](OC(C)=O)[C@@H]1OC(C)=O` the outcome was “inactive”.
In the case of `O=C1OC(=O)C2C3C=CC(C3)C12` (stereo not given), the outcome is reported as “inactive”.
For `CN1CCC(=C2c3ccccc3Sc3ccccc32)CC1`, the outcome was “inactive”.
In the case of `CCCCO`, the outcome is reported as “inactive”.
With `Cc1c(N)cccc1[N+](=O)[O-]` the outcome was “inactive”.
For `CCCCCCCCCCCc1ccccc1`, the outcome was “inactive”.
In the case of `OC(C#CCN1CCCC1)(c1ccccc1)c1ccccc1`, the outcome is reported as “inactive”.
For `Cc1ncc(CO)c(C=O)c1O`, the outcome was “inactive”.
`CCn1cc(C(=O)O)c(=O)c2cnc(N3CCNCC3)nc21` showed a fluorescence, % of triamterene of -0.0251% [at 18.6 µM].
For `OCCNCc1ccccc1`, the outcome was “inactive”.
For `O=C1CCC(=O)O1`, the outcome was “inactive”.
